The subject of the assay is Plasmodium falciparum. Briefly: GSK_TCMDC: Inhibition of Plasmodium falciparum 3D7 in whole red blood cells, using parasite LDH activity as an index of growth. Test compounds present at 2uM. Type of assay: functional.
`Nc1c(-c2ccc(C(=O)NCCNCc3ccccc3)cc2)cnn1-c1ccc(C(F)(F)F)cc1.O=C(O)C(F)(F)F` showed an Inhibition of 85%.
Next, `CCN(C(=O)NC)C1c2cc(C#N)ccc2OC(C)(C)C1O` (stereo unspecified): 96%.
For the compound `O=C(Nc1ccc(Cl)c(Cl)c1)Nc1ccc2c(c1)CCNCC2.O=C(O)C(F)(F)F`, the Inhibition is on record as 86%.
`CC(C)C[C@H](NC(=O)c1ccc(OCCN2CCOCC2)cc1)C(=O)NC(/C=N/N1CCCC1=O)C(C)C` (stereo partly specified) came in with an Inhibition of 90%.
Next, `CC[C@H](NC(=O)c1ccc(NC(=O)OC(C)(C)C)cc1)C(=O)N[C@@H](CO)C(=O)NCCCCc1ccccc1`: 98%.
The same measure for `COc1ccc2nccc(NCC3(O)CCC(NCc4cc5c(cn4)OCCO5)CC3)c2n1.Cl` (stereo unspecified): 99%; for `Oc1cccc2ccc(Nc3ccccn3)nc12`: 99%; for `COc1ccc(C(=O)Cn2nc(-c3ccc(Cl)cc3)ccc2=O)c(OC)c1`: 93%.
Next, `CN1CCC(C(=O)Nc2cccc(-c3ccc(-c4nc5cc(C(F)(F)F)ccc5[nH]4)s3)c2)CC1`: 100%.
Turning to `Cc1nc(-c2nc(NCc3ccc4c(c3)OCO4)ncc2-c2ccsc2)sc1C`, the Inhibition was found to be 97%.
Next, `COc1cc2nc(N3CCC(CNC(=O)c4cc5ccccc5s4)CC3)nc(N)c2cc1OC`: 100%; `Cc1ccc(C)c(Cn2ccc3nc(N)nc(N)c32)c1`: 97%; `Fc1ccc2[nH]c(-c3ccc(-c4ccc(CN5CCN(CCN6CCOCC6)CC5)cc4)cc3)nc2c1.O=C(O)C(F)(F)F`: 100%.
Next, `Cc1c(CNCCCNc2cc(=O)c3ccccc3[nH]2)sc(C(F)=C(F)F)c1Br.Cl`: 94%.
Next, `Cn1nccc1C(=O)NCCNCc1cccc(-c2csc(-c3nc4ccccc4[nH]3)c2)c1.O=C(O)C(F)(F)F`: 100%; `CC(C)(CNCc1cccc(Oc2ccccc2)c1)c1nc(-c2ccnc(N)n2)c(-c2ccc(Cl)c(O)c2)[nH]1.Cl`: 97%.
Compound `CC(C)N1CCC(N(Cc2ccc(-c3ccc(C(F)(F)F)cc3)cc2)C(=O)Cn2c(SCc3cccc(F)c3F)cc(=O)c3c2CCC3)CC1.O=C(O)C(O)C(O)C(=O)O` had an Inhibition of 88%.
For the compound `Cc1ncc([N+](=O)[O-])n1CCOC(=O)NC(NCC1COc2ccccc2O1)C(Cl)(Cl)Cl` (stereo unspecified), the Inhibition turned out to be 100%.
Compound `CSC1=NC(C)(C)CC2(CC(c3cccc(C)c3)c3cc(Cl)c(O)cc3O2)N1` (stereo unspecified) displayed an Inhibition of 100%.
`O=C(Nc1cccc(CN2CCCN(Cc3ccc(F)cc3)CC2)c1)c1ccc(Cl)c(Cl)c1.O=C(O)C(F)(F)F` registered an Inhibition of 95%.
Next, `C=CCN(C(=O)c1ccc(Cl)c([N+](=O)[O-])c1)c1nc(-c2ccccc2)cs1`: 100%.
Next, `COc1cc(Cc2cnc(N)nc2N)ccc1OCC(=O)Nc1ccc(C)cc1`: 95%; `COc1cccc(C2=CC(c3ccccc3)n3ncc(C(=O)Nc4ccc(Cl)cc4)c3N2)c1` (stereo unspecified): 88%.
The same measure for `CC(C)N1CCC(NC(=O)N2CCCN(c3ncnc4cc(-c5ccccc5)sc34)CC2)CC1.O=C(O)C(F)(F)F`: 87%; for `C[C@@]12C[C@@H](Nc3nc(NCCc4ccc(O)cc4)nc(N4CCNCC4)n3)C[C@@H](C1)c1cccc(Cl)c1O2.O=C(O)C(F)(F)F`: 100%.
The compound `CC[C@@H]([C@@H](CC(C)C)C(=O)N[C@@H](CCCCNC(=O)OCc1ccccc1)C(=O)Nc1ccccn1)N(O)C=O` came in with an Inhibition of 98%.

Values taken from ChEMBL document CHEMBL1157539, “Thousands of chemical starting points for antimalarial lead identification” (Nature, 2010).
